The record followed here is publication PMC7862700, “An all-to-all approach to the identification of sequence-specific readers for epigenetic DNA modifications on cytosine”.

Common to all, as to assay: DAPPL (digital affinity profiling via proximity ligation, sequencing); 10 mM Tris-HCl pH 7.5, 50 mM NaCl, 1 mM DTT, 4% glycerol, room temperature, 30 min; GST-TFs on glutathione beads, 16-mer random dsDNA library, 0.1% formaldehyde crosslink after washing; high values mean tight binding
One assay addresses T1, FEV (Homo sapiens, UniProt Q99581 1-238).
T1 sequence: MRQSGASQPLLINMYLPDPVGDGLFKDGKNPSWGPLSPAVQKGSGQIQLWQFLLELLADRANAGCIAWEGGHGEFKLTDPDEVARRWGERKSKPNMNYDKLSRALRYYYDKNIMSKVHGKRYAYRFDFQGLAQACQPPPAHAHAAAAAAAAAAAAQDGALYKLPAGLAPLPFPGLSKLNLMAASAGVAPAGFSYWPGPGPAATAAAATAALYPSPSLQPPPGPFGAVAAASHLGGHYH
Conditions: protein: recombinant; tags: N-terminal GST; dsDNA, one strand shown. The essentials:
(§1)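 In yeast, human transcription factors were expressed with a GST fusion, then pulled down on glutathione beads and given DNA barcodes. Pooled with a tag-only sample, they were exposed to 200 nmole of a 16-mer random double-stranded DNA library (Tris/NaCl/DTT/glycerol buffer, room temperature, 30 min), washed, crosslinked with 0.1% formaldehyde, proximity-ligated using BsaI/T4 ligase for 1 h at 37 °C, PCR-amplified and read on an Illumina NextSeq500. Each hexamer's frequency of reads for a factor, divided by the matching frequency for the tag-only sample, gives the binding signal.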

A further assay addresses ETV5 (Homo sapiens, UniProt P41161 1-510). To be noted: protein: recombinant; tags: N-terminal GST; dsDNA, one strand shown. A digest of the protocol: as §1
Another assay concerns the target HSF1 (Homo sapiens, UniProt Q00613 1-529). Conditions: protein: recombinant; tags: N-terminal GST; chain copies: 3; dsDNA, one strand shown. The essentials: as §1
For another assay, the target named is T2, SPIC (Homo sapiens, UniProt Q8N5J4 1-248).
T2 sequence: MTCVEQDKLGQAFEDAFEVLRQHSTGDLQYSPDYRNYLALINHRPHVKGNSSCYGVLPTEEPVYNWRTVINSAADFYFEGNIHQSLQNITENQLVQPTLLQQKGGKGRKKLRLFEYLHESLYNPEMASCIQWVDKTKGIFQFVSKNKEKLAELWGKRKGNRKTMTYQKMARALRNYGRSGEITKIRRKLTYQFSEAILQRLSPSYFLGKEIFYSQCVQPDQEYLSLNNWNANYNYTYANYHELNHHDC
Conditions: protein: recombinant; tags: N-terminal GST; dsDNA, one strand shown. A digest of the protocol:
as §1

Another assay addresses ELF4 (Homo sapiens, UniProt Q99607 1-663). Conditions: protein: recombinant; tags: N-terminal GST; dsDNA, one strand shown. The essentials:
as §1

Another assay has as its target T3, ELK4 (Homo sapiens, UniProt P28324-2 1-405).
T3 sequence: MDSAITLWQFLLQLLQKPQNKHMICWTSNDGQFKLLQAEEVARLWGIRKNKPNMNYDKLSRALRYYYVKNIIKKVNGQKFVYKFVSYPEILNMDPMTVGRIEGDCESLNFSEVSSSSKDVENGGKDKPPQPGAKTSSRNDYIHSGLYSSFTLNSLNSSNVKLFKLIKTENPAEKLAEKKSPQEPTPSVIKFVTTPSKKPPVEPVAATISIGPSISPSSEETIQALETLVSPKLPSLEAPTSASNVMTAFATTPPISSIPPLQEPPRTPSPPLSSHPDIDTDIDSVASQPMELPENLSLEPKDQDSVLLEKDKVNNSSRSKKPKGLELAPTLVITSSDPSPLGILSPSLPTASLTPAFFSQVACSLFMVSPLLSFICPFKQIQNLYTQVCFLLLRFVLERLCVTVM
To be noted: protein: recombinant; tags: N-terminal GST; dsDNA, one strand shown. A digest of the protocol: as §1

In the next assay the target is T4, ETV2 (Homo sapiens, UniProt O00321 1-342).
T4 sequence: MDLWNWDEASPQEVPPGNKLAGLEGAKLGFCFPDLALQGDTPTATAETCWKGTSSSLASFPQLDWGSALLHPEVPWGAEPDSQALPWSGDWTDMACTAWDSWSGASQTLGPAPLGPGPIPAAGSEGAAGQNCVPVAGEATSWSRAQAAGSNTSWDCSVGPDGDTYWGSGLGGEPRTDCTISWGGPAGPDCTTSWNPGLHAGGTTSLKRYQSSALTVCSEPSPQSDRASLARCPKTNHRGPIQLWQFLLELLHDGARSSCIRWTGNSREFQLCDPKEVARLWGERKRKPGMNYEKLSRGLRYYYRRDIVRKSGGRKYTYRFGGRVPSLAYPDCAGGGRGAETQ
To be noted: protein: recombinant; tags: N-terminal GST; dsDNA, one strand shown. The essentials:
as §1

Another assay has as its target T5, ELF3 (Homo sapiens, UniProt P78545 1-371).
T5 sequence: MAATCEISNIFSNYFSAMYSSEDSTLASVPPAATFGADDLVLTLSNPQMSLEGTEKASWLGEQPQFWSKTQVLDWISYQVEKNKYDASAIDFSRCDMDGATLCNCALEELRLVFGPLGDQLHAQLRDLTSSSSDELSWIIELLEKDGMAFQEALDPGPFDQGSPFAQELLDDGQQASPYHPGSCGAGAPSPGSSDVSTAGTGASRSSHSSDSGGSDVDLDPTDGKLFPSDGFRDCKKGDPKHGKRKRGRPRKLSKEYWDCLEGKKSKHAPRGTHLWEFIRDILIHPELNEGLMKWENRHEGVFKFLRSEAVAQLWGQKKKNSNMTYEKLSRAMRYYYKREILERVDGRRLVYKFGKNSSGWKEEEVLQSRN
Conditions: protein: recombinant; tags: N-terminal GST; dsDNA, one strand shown. A digest of the protocol: as §1

The target in another assay is CRX (Homo sapiens, UniProt O43186 1-299). Conditions: protein: recombinant; tags: N-terminal GST; dsDNA, one strand shown. The essentials:
as §1

Another assay concerns the target ETV1 (Homo sapiens, UniProt P50549 1-477). Conditions: protein: recombinant; tags: N-terminal GST; dsDNA, one strand shown. The essentials: as §1
The next assay addresses T6, ERF (Homo sapiens, UniProt P50548 1-548).
T6 sequence: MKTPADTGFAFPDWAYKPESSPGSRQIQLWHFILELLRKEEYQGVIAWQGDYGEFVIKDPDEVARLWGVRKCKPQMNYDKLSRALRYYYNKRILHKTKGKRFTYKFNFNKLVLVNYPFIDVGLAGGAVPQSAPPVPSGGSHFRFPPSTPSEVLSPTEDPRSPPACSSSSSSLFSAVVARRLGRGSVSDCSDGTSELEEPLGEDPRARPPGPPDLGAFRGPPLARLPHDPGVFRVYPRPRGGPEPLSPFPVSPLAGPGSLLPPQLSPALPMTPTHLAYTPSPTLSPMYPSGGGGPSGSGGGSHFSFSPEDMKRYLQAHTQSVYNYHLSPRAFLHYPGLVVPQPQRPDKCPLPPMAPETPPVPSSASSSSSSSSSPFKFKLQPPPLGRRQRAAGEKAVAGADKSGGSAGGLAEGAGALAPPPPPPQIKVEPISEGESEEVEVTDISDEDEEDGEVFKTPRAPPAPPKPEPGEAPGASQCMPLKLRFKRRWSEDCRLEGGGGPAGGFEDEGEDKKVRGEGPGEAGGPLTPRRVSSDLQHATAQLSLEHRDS
Conditions: protein: recombinant; tags: N-terminal GST; dsDNA, one strand shown. A digest of the protocol: as §1

In a further assay the target is T7, ETV3L (Homo sapiens, UniProt Q6ZN32 1-361).
T7 sequence: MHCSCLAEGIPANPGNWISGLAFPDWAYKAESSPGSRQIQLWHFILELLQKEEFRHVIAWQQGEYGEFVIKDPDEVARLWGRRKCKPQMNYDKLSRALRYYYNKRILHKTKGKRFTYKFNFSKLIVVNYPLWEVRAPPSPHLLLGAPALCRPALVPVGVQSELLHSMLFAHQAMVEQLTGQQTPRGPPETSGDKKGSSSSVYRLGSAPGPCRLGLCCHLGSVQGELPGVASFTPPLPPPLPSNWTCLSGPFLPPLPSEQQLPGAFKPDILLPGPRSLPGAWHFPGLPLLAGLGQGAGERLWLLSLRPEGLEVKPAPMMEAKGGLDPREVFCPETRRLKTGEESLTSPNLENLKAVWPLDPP
To be noted: protein: recombinant; tags: N-terminal GST; dsDNA, one strand shown. The essentials:
as §1

For the next assay, the target named is T8, ETS2 (Homo sapiens, UniProt P15036 1-469).
T8 sequence: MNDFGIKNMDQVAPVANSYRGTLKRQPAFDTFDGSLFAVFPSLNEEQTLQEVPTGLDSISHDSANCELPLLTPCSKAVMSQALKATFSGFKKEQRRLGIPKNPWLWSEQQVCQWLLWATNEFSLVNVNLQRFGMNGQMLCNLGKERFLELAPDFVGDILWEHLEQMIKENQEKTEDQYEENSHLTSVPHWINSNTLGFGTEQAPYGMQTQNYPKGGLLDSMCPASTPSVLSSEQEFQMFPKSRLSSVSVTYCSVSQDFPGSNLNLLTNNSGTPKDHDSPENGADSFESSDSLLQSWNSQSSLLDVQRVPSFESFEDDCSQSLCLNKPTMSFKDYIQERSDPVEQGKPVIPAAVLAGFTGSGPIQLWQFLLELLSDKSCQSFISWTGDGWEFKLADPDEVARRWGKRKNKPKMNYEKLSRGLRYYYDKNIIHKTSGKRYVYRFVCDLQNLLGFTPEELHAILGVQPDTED
Conditions: protein: recombinant; tags: N-terminal GST; dsDNA, one strand shown. A digest of the protocol: as §1

In a further assay the target is T9, SPDEF (Homo sapiens, UniProt O95238 1-335).
T9 sequence: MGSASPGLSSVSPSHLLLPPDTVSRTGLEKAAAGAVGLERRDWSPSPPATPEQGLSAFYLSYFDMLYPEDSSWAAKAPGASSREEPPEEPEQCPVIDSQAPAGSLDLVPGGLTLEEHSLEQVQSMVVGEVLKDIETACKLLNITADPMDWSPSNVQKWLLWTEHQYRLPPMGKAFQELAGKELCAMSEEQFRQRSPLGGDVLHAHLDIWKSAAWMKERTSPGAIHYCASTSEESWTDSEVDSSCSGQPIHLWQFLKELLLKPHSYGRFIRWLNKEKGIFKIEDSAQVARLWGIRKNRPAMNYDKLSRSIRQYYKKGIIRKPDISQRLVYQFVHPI
Conditions: protein: recombinant; tags: N-terminal GST; dsDNA, one strand shown. The essentials: as §1

In another assay the target is T10, ETV7 (Homo sapiens, UniProt Q9Y603 1-341).
T10 sequence: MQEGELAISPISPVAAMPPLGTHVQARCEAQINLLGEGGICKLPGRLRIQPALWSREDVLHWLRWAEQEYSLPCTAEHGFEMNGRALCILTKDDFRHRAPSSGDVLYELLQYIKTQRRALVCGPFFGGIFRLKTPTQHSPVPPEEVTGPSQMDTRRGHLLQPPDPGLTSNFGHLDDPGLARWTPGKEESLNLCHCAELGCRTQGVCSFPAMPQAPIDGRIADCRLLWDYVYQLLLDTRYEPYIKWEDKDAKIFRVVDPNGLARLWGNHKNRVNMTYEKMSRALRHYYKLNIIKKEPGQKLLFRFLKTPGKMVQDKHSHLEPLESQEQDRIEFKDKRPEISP
Conditions: protein: recombinant; tags: N-terminal GST; dsDNA, one strand shown. The essentials:
as §1

Another assay addresses T11, ELF5 (Homo sapiens, UniProt Q9UKW6-2 1-255).
T11 sequence: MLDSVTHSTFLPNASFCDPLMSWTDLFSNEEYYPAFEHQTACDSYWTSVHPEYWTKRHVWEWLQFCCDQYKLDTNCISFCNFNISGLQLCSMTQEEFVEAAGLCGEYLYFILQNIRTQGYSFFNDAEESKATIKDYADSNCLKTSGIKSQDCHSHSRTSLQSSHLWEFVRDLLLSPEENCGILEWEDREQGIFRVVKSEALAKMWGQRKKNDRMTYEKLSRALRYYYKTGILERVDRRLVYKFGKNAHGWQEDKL
To be noted: protein: recombinant; tags: N-terminal GST; dsDNA, one strand shown. A digest of the protocol:
as §1

For a further assay, the target named is T12, ETV3 (Homo sapiens, UniProt P41162-2 1-143).
T12 sequence: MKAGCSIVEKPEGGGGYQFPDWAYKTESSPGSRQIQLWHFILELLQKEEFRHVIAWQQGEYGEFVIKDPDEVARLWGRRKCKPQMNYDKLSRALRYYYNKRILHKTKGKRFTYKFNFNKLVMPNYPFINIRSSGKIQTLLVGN
To be noted: protein: recombinant; tags: N-terminal GST; dsDNA, one strand shown. The essentials: as §1

Another assay has as its target ETV6 (Homo sapiens, UniProt P41212 1-452). To be noted: protein: recombinant; tags: N-terminal GST; dsDNA, one strand shown. A digest of the protocol:
as §1

Sequence of CRX (O43186 whole entry): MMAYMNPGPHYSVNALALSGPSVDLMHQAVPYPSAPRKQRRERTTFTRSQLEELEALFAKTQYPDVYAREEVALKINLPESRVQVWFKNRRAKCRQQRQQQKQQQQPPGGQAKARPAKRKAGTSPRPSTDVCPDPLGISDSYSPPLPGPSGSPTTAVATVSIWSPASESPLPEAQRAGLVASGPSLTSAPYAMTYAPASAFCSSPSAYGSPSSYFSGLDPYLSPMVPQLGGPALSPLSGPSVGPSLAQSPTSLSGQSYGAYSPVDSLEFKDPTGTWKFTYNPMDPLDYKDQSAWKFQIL
Sequence of ETV6 (P41212 whole entry): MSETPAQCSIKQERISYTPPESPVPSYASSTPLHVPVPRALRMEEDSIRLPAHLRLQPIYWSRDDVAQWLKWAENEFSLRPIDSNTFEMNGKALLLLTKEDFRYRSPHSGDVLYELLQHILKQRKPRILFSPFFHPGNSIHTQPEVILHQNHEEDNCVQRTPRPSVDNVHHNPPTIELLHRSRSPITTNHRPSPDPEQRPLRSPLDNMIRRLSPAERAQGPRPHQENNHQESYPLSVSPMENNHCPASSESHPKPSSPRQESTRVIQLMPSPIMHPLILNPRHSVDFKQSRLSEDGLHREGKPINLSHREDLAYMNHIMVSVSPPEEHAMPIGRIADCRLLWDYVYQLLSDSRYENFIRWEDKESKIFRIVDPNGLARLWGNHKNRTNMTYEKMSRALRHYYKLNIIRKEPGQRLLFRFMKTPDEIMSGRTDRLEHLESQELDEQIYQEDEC
Sequence of ELF4 (Q99607 whole entry): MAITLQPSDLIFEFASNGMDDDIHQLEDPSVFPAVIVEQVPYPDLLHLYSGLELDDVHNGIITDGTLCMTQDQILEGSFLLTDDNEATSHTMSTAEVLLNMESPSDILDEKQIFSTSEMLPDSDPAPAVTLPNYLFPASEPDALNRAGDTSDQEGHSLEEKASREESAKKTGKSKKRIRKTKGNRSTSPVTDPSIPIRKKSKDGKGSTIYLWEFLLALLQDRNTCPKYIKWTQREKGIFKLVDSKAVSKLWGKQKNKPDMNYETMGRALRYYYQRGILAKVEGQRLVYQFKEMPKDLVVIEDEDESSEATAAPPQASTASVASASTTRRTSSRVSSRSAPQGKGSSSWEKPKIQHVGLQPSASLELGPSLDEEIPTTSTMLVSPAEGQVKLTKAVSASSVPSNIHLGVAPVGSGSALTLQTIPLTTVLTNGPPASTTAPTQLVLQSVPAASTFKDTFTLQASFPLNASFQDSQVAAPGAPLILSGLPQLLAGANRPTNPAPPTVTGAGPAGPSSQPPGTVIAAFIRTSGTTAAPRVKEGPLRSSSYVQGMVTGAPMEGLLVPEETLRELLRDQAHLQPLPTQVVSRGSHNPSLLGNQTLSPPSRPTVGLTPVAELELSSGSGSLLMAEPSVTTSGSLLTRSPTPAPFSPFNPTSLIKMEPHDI
Sequence of ETV5 (P41161 whole entry): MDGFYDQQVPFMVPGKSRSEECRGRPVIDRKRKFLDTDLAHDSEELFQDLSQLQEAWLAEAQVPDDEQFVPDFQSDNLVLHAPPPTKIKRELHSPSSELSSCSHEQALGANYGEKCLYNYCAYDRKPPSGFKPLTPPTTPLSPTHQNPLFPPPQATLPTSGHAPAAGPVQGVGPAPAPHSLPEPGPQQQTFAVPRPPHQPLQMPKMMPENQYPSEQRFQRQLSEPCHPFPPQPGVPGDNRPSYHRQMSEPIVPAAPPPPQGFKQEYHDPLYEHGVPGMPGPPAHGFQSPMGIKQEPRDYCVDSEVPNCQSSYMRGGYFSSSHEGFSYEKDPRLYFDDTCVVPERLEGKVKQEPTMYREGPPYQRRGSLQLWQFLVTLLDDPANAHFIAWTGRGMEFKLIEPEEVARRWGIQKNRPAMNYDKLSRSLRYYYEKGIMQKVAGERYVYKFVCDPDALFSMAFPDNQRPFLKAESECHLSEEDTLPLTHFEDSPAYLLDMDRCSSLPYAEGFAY
Sequence of ETV1 (P50549 whole entry): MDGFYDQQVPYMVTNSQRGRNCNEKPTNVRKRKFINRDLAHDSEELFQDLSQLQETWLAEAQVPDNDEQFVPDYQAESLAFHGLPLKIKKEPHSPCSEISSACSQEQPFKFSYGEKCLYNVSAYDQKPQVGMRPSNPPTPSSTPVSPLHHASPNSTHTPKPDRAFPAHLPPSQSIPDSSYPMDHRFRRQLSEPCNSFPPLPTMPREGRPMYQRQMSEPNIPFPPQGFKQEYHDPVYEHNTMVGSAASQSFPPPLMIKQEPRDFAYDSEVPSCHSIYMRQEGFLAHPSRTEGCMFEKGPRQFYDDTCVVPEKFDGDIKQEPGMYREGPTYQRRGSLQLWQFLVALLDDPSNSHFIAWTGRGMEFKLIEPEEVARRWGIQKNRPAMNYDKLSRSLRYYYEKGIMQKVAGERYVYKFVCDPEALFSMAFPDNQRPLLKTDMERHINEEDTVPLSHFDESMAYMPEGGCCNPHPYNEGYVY
Sequence of HSF1 (Q00613 whole entry): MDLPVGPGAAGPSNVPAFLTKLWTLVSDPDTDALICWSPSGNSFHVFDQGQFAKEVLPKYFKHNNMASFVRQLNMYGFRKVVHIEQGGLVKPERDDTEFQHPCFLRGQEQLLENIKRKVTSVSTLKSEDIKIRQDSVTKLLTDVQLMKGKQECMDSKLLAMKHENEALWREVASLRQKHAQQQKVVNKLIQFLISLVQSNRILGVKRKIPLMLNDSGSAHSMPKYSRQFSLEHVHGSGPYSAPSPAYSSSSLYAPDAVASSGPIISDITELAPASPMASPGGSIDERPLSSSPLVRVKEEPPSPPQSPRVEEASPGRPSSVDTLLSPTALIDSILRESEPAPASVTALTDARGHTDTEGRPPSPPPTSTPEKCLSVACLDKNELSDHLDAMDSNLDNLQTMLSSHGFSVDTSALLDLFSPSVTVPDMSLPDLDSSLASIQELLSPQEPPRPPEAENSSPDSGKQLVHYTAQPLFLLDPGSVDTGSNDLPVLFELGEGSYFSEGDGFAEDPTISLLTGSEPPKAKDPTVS

In the case of TATAGT, the binding signal in the assay with FEV was 1.03 fold enrichment (6-mer frequency, TF over GST control); in the assay with ETV5 it was 1.11 fold enrichment (6-mer frequency, TF over GST control); with HSF1, 1.07 fold enrichment (6-mer frequency, TF over GST control); in the assay with SPIC, 1.09 fold enrichment (6-mer frequency, TF over GST control); with ELF4, 1.03 fold enrichment (6-mer frequency, TF over GST control); with ELK4, 1.31 fold enrichment (6-mer frequency, TF over GST control). Moreover, the binding signal with ETV2 is 1.12 fold enrichment (6-mer frequency, TF over GST control); with ELF3, 1.28 fold enrichment (6-mer frequency, TF over GST control); with CRX it was 1.34 fold enrichment (6-mer frequency, TF over GST control); in the assay with ETV1, 1.11 fold enrichment (6-mer frequency, TF over GST control); with ERF, 1.16 fold enrichment (6-mer frequency, TF over GST control); with ETV3L it was 1.06 fold enrichment (6-mer frequency, TF over GST control). For the same sequence, the binding signal with ETS2 is 1.02 fold enrichment (6-mer frequency, TF over GST control); in the assay with SPDEF it was 1.02 fold enrichment (6-mer frequency, TF over GST control); with ETV7 it was 1.2 fold enrichment (6-mer frequency, TF over GST control); with ELF5, 1.04 fold enrichment (6-mer frequency, TF over GST control); with ETV3, 1.06 fold enrichment (6-mer frequency, TF over GST control); with ETV6, 1.09 fold enrichment (6-mer frequency, TF over GST control).
